Reference: article PMC4336329 (PLoS ONE, 2015)
Hit rate of the full screen: of about 310,000 compounds, about 14,000 (4.5%) showed an effect of 50% or more. Effects have a minus sign here. The full list was thinned out, with strong results kept by preference.

What follows are compounds tested against human ether-à-go-go-related gene (hERG) potassium channel (human, UniProt Q12809) (assay: primary screen, population patch clamp on CHO cells stably expressing hERG; higher = less effect of the substance).
Sequence of human ether-à-go-go-related gene (hERG) potassium channel (Q12809 whole entry, looked up): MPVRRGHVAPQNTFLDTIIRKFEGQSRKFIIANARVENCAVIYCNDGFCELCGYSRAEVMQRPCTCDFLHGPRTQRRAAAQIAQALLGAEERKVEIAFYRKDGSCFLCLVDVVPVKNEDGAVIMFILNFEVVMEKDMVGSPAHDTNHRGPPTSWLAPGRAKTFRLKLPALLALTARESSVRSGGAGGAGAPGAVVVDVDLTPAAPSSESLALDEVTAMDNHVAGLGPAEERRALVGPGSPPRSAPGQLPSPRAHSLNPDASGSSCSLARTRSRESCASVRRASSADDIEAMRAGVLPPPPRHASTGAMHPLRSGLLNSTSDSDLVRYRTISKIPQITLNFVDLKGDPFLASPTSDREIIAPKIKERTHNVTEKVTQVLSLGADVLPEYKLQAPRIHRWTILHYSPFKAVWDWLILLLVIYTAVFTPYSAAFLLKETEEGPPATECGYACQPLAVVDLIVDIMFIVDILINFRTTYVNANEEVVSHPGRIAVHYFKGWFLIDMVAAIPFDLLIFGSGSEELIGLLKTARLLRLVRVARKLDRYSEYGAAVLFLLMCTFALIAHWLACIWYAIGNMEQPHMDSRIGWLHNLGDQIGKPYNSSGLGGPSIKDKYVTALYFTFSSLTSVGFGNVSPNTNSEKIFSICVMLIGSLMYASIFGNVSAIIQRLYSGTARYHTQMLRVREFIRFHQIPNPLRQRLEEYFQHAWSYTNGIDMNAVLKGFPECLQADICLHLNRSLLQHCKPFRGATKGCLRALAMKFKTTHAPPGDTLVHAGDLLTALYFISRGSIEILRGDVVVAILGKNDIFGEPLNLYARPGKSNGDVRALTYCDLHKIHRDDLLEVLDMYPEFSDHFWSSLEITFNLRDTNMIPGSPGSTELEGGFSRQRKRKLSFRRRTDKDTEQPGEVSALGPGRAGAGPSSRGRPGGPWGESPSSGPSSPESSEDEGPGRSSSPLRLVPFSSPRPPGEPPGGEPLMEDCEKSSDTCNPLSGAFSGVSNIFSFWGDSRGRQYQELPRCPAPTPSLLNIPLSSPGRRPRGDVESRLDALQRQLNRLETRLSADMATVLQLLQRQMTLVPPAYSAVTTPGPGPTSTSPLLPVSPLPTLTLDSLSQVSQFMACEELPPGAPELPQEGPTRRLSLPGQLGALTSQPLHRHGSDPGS
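Note: peak tail current of the secondary pulse compared with the same well before compound.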

Row | Structure (SMILES) | hERG current change (%, negative = inhibition) at 10uM [%]
1 | COc1ccc(OC)c2nc(-c3ccc4c(c3)OCO4)ccc12 | 10.4
2 | CCN(CC)CCNc1nc(SC)nc2sc3c(c12)CCN(C)C3 | -6.12
3 | Cc1ccn2c(=O)nc(SCC(=O)N3N=C(c4cccs4)CC3c3ccc(F)cc3)nc2c1 (centres unmarked) | -65
4 | COCCNC(=O)CSc1nc2nn(-c3ccccc3)c(=O)c-2c2n1CCCCC2 | 23.2
5 | Cc1cc(C(=O)NCCCN2CCOCC2)n(-c2ccccc2)n1 | 19.3
6 | Nc1c2c(nc3ccccc13)CCC2.O=C(O)/C=C/C(=O)O | -18.2
7 | COc1cccc(NC(=O)CN(C)CC(=O)Nc2ccc(C)c([N+](=O)[O-])c2)c1 | -15.8
8 | O=C(NCCCN1CCN(CCCNC(=O)c2cccc(Cl)c2)CC1)c1cccc(Cl)c1 | -74.4
9 | COc1ccc(C2CC(=O)C(C=NCCO)=C(O)C2)cc1OC (centres unmarked) | 4.15
10 | CCn1cc(CN2CCCC(C(=O)c3sccc3C)C2)cn1 (centres unmarked) | -27.3
11 | CC1(C)CC2CC(C)(CN2C(=S)NC(=O)c2ccccc2Cl)C1 (centres unmarked) | 3.14
12 | N#Cc1c(-c2ccccc2)c(-c2ccccc2)n(Cc2ccco2)c1NC(=O)c1cccs1 | 12.6
13 | O=C(CN1CCOCC1)Nc1ncc(Cc2cccc3ccccc23)s1 | -23.3
14 | COc1ccc(NC(=O)CSc2n[nH]c(-c3ccco3)n2)cc1 | -2.42
15 | COc1ccc(OC)c(CN2CCN(C(=O)CCNC(=O)c3ccc(Br)cc3)CC2)c1 | -45.7
16 | O=C(Nc1cccc(S(=O)(=O)NC2=NCCC2)c1)c1ccc(=O)[nH]c1 | 10.7
17 | O=C(C1CCCN1S(=O)(=O)c1cccc2cccnc12)N1CCn2c1nc1ccccc12 (centres unmarked) | -50.8
18 | CCOC(=O)c1sc2nc(CC(=O)OC)nc(NCCN(CC)CC)c2c1C | -62.7
19 | Cc1ccc(S(=O)(=O)N2CCN(C(=O)CSc3ccccn3)CC2)c(C)c1 | -26.5
20 | Cc1ccc(Cl)cc1N1CCN(C(=O)c2ccc(CS(=O)Cc3ccc(Cl)cc3)o2)CC1 (centres unmarked) | 13.9
21 | O=C(Nc1ccccc1)C(O)C(O)C(=O)Nc1ccccc1 (centres unmarked) | 16.8
22 | CCOC(=O)/C(C#N)=N/Nc1ccc(S(=O)(=O)N2CCc3ccccc32)cc1 | 2.18

Row | Structure (SMILES) | hERG current change (%, negative = inhibition) at 10uM [%]
23 | Cc1cc(C(F)F)n2nc(C(=O)Nc3ccc(F)cc3F)nc2n1 | -2.95
24 | COC(=O)C(C)N(C#N)c1nc(C)cc(C)n1 (centres unmarked) | 8.78
25 | COc1ccc(S(=O)(=O)NCC2CCCN(Cc3cccc(C(C)=O)c3)C2)cc1 (centres unmarked) | -43.9
26 | COc1ccc(S(=O)(=O)N2CCN(C(c3ccccc3)c3ccccc3)CC2)cc1NC(C)=O | 21.2
27 | CCCn1c(=N)c(C(=O)NC2CCCC2)cc2c(=O)n3cccc(C)c3nc21 | -77.4
28 | O=C(Nc1ccccc1OC(F)F)c1cc2c(s1)CCC2 | -16.4
29 | COc1ccccc1C(=O)Nc1c2c(nn1-c1ccc(Cl)cc1)CS(=O)(=O)C2 | 9.63
30 | COC(=O)c1cc(S(=O)(=O)NCC2CCN(Cc3cccc(F)c3)CC2)cn1C | -18.5
31 | Cc1ccc(C[n+]2cc(-c3ccc(Cl)cc3)n3c2CCC3)cc1.[Cl-] | -51.3
32 | CCCC(=O)Nc1cc(Cl)ccc1N1CCN(C(=O)CC)CC1 | -33.1
33 | COc1ccc(NC(=O)C(OC(=O)c2cnccn2)c2ccccc2)cc1Cl (centres unmarked) | 24.7
34 | COc1ccc(OC)c(CN2CCN(CCc3ccccc3)C(CCO)C2)c1 (centres unmarked) | -60.6
35 | O=C(Cn1cc(-c2nnnn2-c2ccc(Cl)cc2)c(=O)c2ccccc21)c1ccccc1 | 4.29
36 | CCCCCCOC(=O)C(C#N)c1nc2ccccc2nc1N1CCN(CC)CC1 (centres unmarked) | -70.2
37 | OCC1(Cc2ccccc2)CCCN(C2CCCC2)C1 (centres unmarked) | -8.01
38 | CCC(C)N=Cc1c(Nc2ccccc2)nc2c(C)cccn2c1=O (centres unmarked) | 17.6
39 | COc1ccc(N2CCN(C(C)C(=O)N3CCc4ccccc43)CC2)cc1 (centres unmarked) | -17.7
40 | COc1ccc(-c2c3c(=O)n(C)c(=O)n(C)c3cn2NC(C)=O)cc1 | 12.2
41 | N#Cc1c(-c2ccccc2)nc(-c2cccnc2)[nH]c1=O | 17.6
42 | O=C(Cn1cc(C(=O)C2CC2)c2ccccc21)NCc1ccccc1 | 3.43
43 | Cc1cccc(C)c1-n1nnnc1C(C)(C)N1CCN(N=O)CC1 | 14.7
44 | Cc1ccc(-c2ccc(/C=N/N3C(=O)C4C5C=CC(C6CC56)C4C3=O)o2)c([N+](=O)[O-])c1 (centres unmarked) | -12.5

Row | Structure (SMILES) | hERG current change (%, negative = inhibition) at 10uM [%]
45 | CCOC(=O)c1[nH]c2ccc(OC)cc2c1NC(=O)CN1CCc2ccccc2C1 | -12.4
46 | CC(=Nc1ccccc1N)c1c(O)n(C)c(=O)n(C)c1=O | 21
47 | COc1ccc(N2CCN(Cc3nc(N)nc(N4CCCc5ccccc54)n3)CC2)cc1 | -27.9
48 | O=C(NC(Cc1c[nH]c2ccccc12)C(=O)N/N=C/c1ccc(Br)cc1)c1cccs1 (centres unmarked) | 8.02
49 | O=C(NNS(=O)(=O)c1ccc(F)cc1)c1ccc(O)cc1 | 9.17
50 | Cc1ccc(C)c(OCCC(=O)NCCc2ccc(Cl)cc2)c1 | 21.6
51 | Cc1cc(=O)[nH]c2c1cnn2Cc1ccccc1 | 3.72
52 | Cc1noc(C)c1COc1cccc(C(=O)OC(C)C(=O)Nc2ccc3c(c2)OCO3)c1 (centres unmarked) | -61.2
53 | COc1ccccc1C(=O)Nc1cc2c(cc1C(=O)O)OCCCO2 | -2.13
54 | CN(Cc1cnccn1)Cc1nc(Cc2ccccc2F)no1 | -0.154
55 | O=C(c1ccc(F)cc1)C(Cc1ccccc1)N1CCCCC1 (centres unmarked) | 1.82
56 | O=C(COC(=O)c1ccccn1)Nc1ccccc1OC(F)F | 6.71
57 | Cc1ccc(N2CCN(CCc3nc4cc(NS(C)(=O)=O)ccc4n3C)CC2)cc1 | -59.8
58 | COc1cc2c3c(c1)/C(=C1/SC(=S)NC1=O)C(=O)N3C(C)(C)C=C2C | 2.71
59 | COc1cc(SC)ccc1C(=O)N1CCN(Cc2ccc3c(c2)OCO3)CC1 | -34.3
60 | CC(=O)n1cc(CO)c2ccccc21 | 9.03
61 | COc1cc(NC(=O)Nc2ccc3c(c2)OCO3)cc(OC)c1OC | 31.4
62 | O=C(COc1ccc2ccccc2c1)N1CCN(c2ccccc2)CC1 | 11.7
63 | CCCN(CCC)CCN1C(=O)C2C(C(=O)Nc3cccc(SC)c3)C3C=CC2(O3)C1C(=O)NC1CCCCC1 (centres unmarked) | -68.2
64 | O=C(Nc1ccc(Cc2ccc(NC(=O)C3CC3)c(O)c2)cc1O)C1CC1 | 8.31
65 | CN(C)/C=C(\C#N)S(=O)(=O)c1ccccc1 | 9.4
